In PubChem BioAssay AID1494158 (National Center for Advancing Translational Sciences (NCATS), 2020):
Results filed as inconclusive are left out. Active and inactive are the calls of the source. Calls follow the shape of the full dose curve.

Experiment: VSV-G qHTS counterscreen for inhibitors of SARS-S pseudo-typed particle cell entry
Conditions: VSV-G pseudotyped particle entry counterscreen, luciferase; series mostly up to 57.1 µM

Row | SMILES | Potency
1 | COc1ccc2cc3[n+](cc2c1OC)CCc1cc2c(cc1-3)OCO2 | 17.1 µM (active)
2 | O=C1CCc2ccc(OCCCCN3CCN(c4cccc(Cl)c4Cl)CC3)cc2N1 | 19.2 µM (active)
3 | Cc1cc(-n2c(=O)[nH]c(=O)n(C)c2=O)ccc1Oc1ccc(S(=O)(=O)C(F)(F)F)cc1 | 19.2 µM (active)
4 | N/C(=N\N=C\c1ccc(Cl)cc1)N/N=C/c1ccc(Cl)cc1 | 24.1 µM (active)
5 | CO[C@@]12[C@H](COC(N)=O)C3=C(C(=O)C(C)=C(N)C3=O)N1C[C@@H]1N[C@@H]12 | 3.41 µM (active)
6 | COc1cccc2c1C(=O)c1c(O)c3c(c(O)c1C2=O)C[C@@](O)(C(C)=O)C[C@@H]3O[C@H]1C[C@H](N)[C@H](O)[C@H](C)O1 | 1.92 µM (active)
7 | Oc1c(Cl)cc(Cl)c(Cl)c1Cc1c(O)c(Cl)cc(Cl)c1Cl | 2.71 µM (active)
8 | O=C1c2c(O)ccc(O)c2C(=O)c2c(NCCNCCO)ccc(NCCNCCO)c21 | 0.171 µM (active)
9 | C=CC1(C)CC(=O)C2(O)C(C)(O1)C(OC(C)=O)C(OC(=O)CCN(C)C)C1C(C)(C)CCC(O)C12C (centres undefined) | inactive
10 | CC(C)OC(=O)OCOP(=O)(CO[C@H](C)Cn1cnc2c(N)ncnc21)OCOC(=O)OC(C)C | 0.0961 µM (active)
11 | CC(=O)[C@]1(O)Cc2c(O)c3c(c(O)c2[C@@H](O[C@H]2C[C@H](N)[C@H](O)[C@H](C)O2)C1)C(=O)c1ccccc1C3=O | 4.82 µM (active)
12 | C[C@@H]1CCO[C@H]2Cn3cc(C(=O)NCc4ccc(F)cc4F)c(=O)c(O)c3C(=O)N12 | 0.0054 µM (active)
13 | C[C@@H](c1nc(-c2ccc(C#N)cc2)cs1)[C@](O)(Cn1cncn1)c1cc(F)ccc1F | 21.5 µM (active)
14 | CCCCCCCCCCCCCC[n+]1ccc(C)cc1 | 1.92 µM (active)
15 | CNCCCC12CCC(c3ccccc31)c1ccccc12 | inactive
16 | COc1cc2nccc(Oc3ccc(NC(=O)NC4CC4)c(Cl)c3)c2cc1C(N)=O | 17.1 µM (active)
17 | O=C(Nc1ccc([N+](=O)[O-])cc1Cl)c1cc(Cl)ccc1O | 0.482 µM (active)

Row | SMILES | Potency
18 | COc1cc(NS(C)(=O)=O)ccc1Nc1c2ccccc2nc2ccccc12 | 0.764 µM (active)
19 | CCN(CC)CCNC(=O)c1c(C)[nH]c(/C=C2\C(=O)Nc3ccc(F)cc32)c1C | 17.1 µM (active)
20 | CC(=O)Oc1ccccc1C(=O)Nc1ncc([N+](=O)[O-])s1 | 6.81 µM (active)
21 | CC[C@@H]([C@H](C)O)n1ncn(-c2ccc(N3CCN(c4ccc(OC[C@@H]5CO[C@@](Cn6cncn6)(c6ccc(F)cc6F)C5)cc4)CC3)cc2)c1=O | 6.81 µM (active)
22 | CC(C)(C)C(=O)OCOP(=O)(COCCn1cnc2c(N)ncnc21)OCOC(=O)C(C)(C)C | 0.0681 µM (active)
23 | CC[C@@]1(O)C(=O)OCc2c1cc1n(c2=O)Cc2cc3c(CN(C)C)c(O)ccc3nc2-1 | 0.383 µM (active)
24 | CC(=O)N1CCN(c2ccc(OC[C@H]3CO[C@](Cn4ccnc4)(c4ccc(Cl)cc4Cl)O3)cc2)CC1 | 19.2 µM (active)
25 | O=C(Nc1ccc(Cl)cc1)Nc1ccc(Cl)c(C(F)(F)F)c1 | 9.61 µM (active)
26 | COc1cc([C@@H]2c3cc4c(cc3C(O[C@@H]3O[C@@H]5CO[C@@H](c6cccs6)OC5[C@H](O)[C@H]3O)C3COC(=O)[C@@H]32)OCO4)cc(OC)c1O (some centres undefined) | 0.857 µM (active)
27 | CC(C)C(=O)Oc1ccc(CO)cc1[C@H](CCN(C(C)C)C(C)C)c1ccccc1 | 27.1 µM (active)
28 | COc1cc2c(cc1Cc1cccc(Cl)c1F)c(=O)c(C(=O)O)cn2[C@H](CO)C(C)C | 0.215 µM (active)
29 | CCC(C)(C)C(=O)O[C@H]1C[C@@H](C)C=C2C=C[C@H](C)[C@H](CC[C@@H]3C[C@@H](O)CC(=O)O3)[C@H]21 | 1.21 µM (active)
30 | CCCCCCCCCCCC[n+]1ccc2ccccc2c1 | 1.92 µM (active)
31 | CNC(=O)c1cc(Oc2ccc(NC(=O)Nc3ccc(Cl)c(C(F)(F)F)c3)c(F)c2)ccn1 | 10.8 µM (active)
32 | CCCCN=C(N)N=C(N)N | inactive
33 | COC(=O)C1=C(C)NC(C)=C(C(=O)OCC(C)C)C1c1ccccc1[N+](=O)[O-] (centres undefined) | 24.1 µM (active)
34 | Cc1oncc1C(=O)Nc1ccc(C(F)(F)F)cc1 | inactive
